Results: PubChem BioAssay (NCI)
This is part of a sample that, as a whole, favours compounds with a hit. Of some 83,000 tested, about 20% had one in any assay.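 Testing used 96-well plates and a 48-hour single-concentration exposure. Example: -40 means 40% of the starting cells died.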 A number with no mark means an inactive call. The source made the active and inactive calls. The calls were made as follows: active = growth percent below 10; inactive = the rest.

What was measured:
Experiment in all cases: NCI-60 one-dose screen, 48 h (100 = growth as untreated, 0 = no growth, -100 = all killed)
NCI-H23 lung = settings: 10 µM unless noted
NCI-H226 lung = settings: 10 µM unless noted
NCI-H322M lung = settings: 10 µM unless noted
HOP-62 NSCLC = settings: 10 µM unless noted
NCI-H460 lung = settings: 10 µM unless noted
HOP-92 NSCLC = settings: 10 µM
A549/ATCC NSCLC = settings: 10 µM unless noted
786-0 renal = settings: 10 µM unless noted
COLO 205 colon = settings: 10 µM unless noted
DU-145 prostate = settings: 10 µM unless noted
K-562 leukemia = settings: 10 µM unless noted
MALME-3M melanoma = settings: 10 µM unless noted
MDA-MB-231 breast = settings: 10 µM unless noted
RXF 393 renal = settings: 10 µM unless noted
SF-268 CNS = settings: 10 µM unless noted
SF-295 CNS = settings: 10 µM unless noted
SF-539 CNS = settings: 10 µM unless noted
UACC-257 melanoma = settings: 10 µM unless noted
M14 melanoma = settings: 10 µM unless noted
NCI-H522 lung = settings: 10 µM unless noted

Row | SMILES | growth (NCI-H23 lung) | growth (NCI-H226 lung) | growth (NCI-H322M lung) [%] | growth (HOP-62 NSCLC) | growth (NCI-H460 lung) | growth (HOP-92 NSCLC) | growth (A549/ATCC NSCLC) [%] | growth (786-0 renal) | growth (COLO 205 colon) | growth (DU-145 prostate) [%] | growth (K-562 leukemia) | growth (MALME-3M melanoma) | growth (MDA-MB-231 breast) | growth (RXF 393 renal) | growth (SF-268 CNS) | growth (SF-295 CNS) | growth (SF-539 CNS) | growth (UACC-257 melanoma) | growth (M14 melanoma) [%] | growth (NCI-H522 lung) [%]
1 | C=CC(=O)N1CC=C(c2cc3c(N[C@H](C)c4ccccc4)ncnc3[nH]2)CC1 | 78.4% | 58.7% | 27.2 | 58.1% | 101% | 39% | 60.4 | 49.9% | 92.1% | 40.3 | 84.2% | 104% | 47.8% | -27.6% (active) | 63.4% | 79% | 60.1% | 102% | 100 | –
2 | O=C(c1ccc(O)cc1)[C@@H]1CN[C@@]2(C(=O)Nc3ccccc32)[C@H]1c1ccc(F)cc1 | 94.5% | 96.2% | 99.7 | 99.5% | 111% | 101% | – | 110% | 116% | 111 | 88% | 98.5% | 93.6% | – | 97.7% | 101% | 93.7% | 114% | – | 96.6
3 | COc1ccc(/C=C(/C)c2ccc3ccc(OC)cc3[o+]2)c(O)c1 | 53.2% | 70.9% | 94.7 | 92.1% | 81.5% | 66.7% | – | 88.9% | 115% | 86.1 | 31.9% | 85.2% | 72.7% | – | 88.1% | 94.2% | 96.1% | 89.7% | – | 53.1
4 | CN(C)C(=O)c1cc(-c2ccc3ncnc(NCc4ccccc4)c3c2)cnc1N | 91.6% | 91.8% | 87 | 63.2% | 104% | 81.1% | 72.9 | 67.7% | 116% | 55.6 | 95.9% | 101% | 70% | -4.14% (active) | 65.7% | 91.7% | 90.4% | 94.4% | 109 | –
5 | CS(=O)(=O)Nc1cc(-c2ccc3ncc(C#N)c(NCc4ccccc4O)c3c2)cnc1Cl | -7.77% (active) | 16.9% | 16.1 | 3.57% (active) | 7.88% (active) | -10.8% (active) | – | 8.24% (active) | 8.91% (active) | 19.2 | 22.3% | -37.2% (active) | 6.73% (active) | – | 6.44% (active) | -14.4% (active) | -14.5% (active) | 6.3% (active) | – | 12.8
6 | CC1(C)[C@@H](O)CC[C@]2(C)[C@H]3CC[C@@H]4[C@H]5[C@H](C(=O)/C=C\c6ccncc6)CC[C@]5(O)CC[C@@]4(C)[C@]3(C)CC[C@@H]12 | 49.2% | 27.8% | 93.4 | 89.9% | 62.9% | 91.9% | 71.5 | 35.3% | 91% | 38 | 9.43% (active) | 94.3% | -8.43% (active) | -13.7% (active) | 50.2% | 93.3% | 37.9% | 72.8% | 67.4 | –
7 | O=C(Nc1ccc2c(ccn2Cc2ccccn2)c1)c1cnccn1 | 97% | 88.3% | 106 | 72.7% | 105% | 91.4% | 86.1 | 87.6% | 120% | 95.6 | 107% | 106% | 86.7% | 47.8% | 84.1% | 97.5% | 96.4% | 102% | 106 | –
8 | CC1(C)[C@@H](O)CC[C@]2(C)[C@H]3CC[C@@H]4[C@H]5[C@H](C(=O)/C=C\c6ccc([N+](=O)[O-])cc6)CC[C@]5(O)CC[C@@]4(C)[C@]3(C)CC[C@@H]12 | 50.2% | -2.45% (active) | 90.8 | 86.9% | 51.8% | 82.7% | 61.8 | 56.8% | 106% | 58 | 27.3% | 66.6% | 46.2% | -7.82% (active) | 63.9% | 79.5% | 51.8% | 70.3% | 42.6 | –
